Experiments:
Assay in all cases: DAPPL (digital affinity profiling via proximity ligation, sequencing); 10 mM Tris-HCl pH 7.5, 50 mM NaCl, 1 mM DTT, 4% glycerol, room temperature, 30 min; GST-TFs on glutathione beads, 16-mer random dsDNA library, 0.1% formaldehyde crosslink after washing; high values mean tight binding
Conditions in all cases: protein: recombinant; tags: N-terminal GST; dsDNA, one strand shown
[1] = molecular target: T1, FLI1 (Homo sapiens, UniProt Q01543 1-452)
T1 sequence: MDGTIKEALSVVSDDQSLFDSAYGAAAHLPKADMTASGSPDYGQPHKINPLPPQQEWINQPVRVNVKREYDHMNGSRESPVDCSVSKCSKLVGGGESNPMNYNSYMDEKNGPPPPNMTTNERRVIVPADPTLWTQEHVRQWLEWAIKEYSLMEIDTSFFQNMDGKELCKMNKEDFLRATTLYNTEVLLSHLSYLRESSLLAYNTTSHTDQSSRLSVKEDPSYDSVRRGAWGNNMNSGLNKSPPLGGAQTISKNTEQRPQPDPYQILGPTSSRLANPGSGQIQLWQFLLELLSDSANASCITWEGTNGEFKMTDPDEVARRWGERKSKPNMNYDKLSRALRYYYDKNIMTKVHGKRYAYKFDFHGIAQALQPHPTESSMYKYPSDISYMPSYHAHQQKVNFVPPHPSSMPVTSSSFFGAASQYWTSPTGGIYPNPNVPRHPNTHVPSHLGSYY
How it was run: (§1)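 The binding signal reported is, for every hexamer, its read frequency for a factor over its read frequency for the tag-only sample. Reads came from pools of yeast-expressed, GST-fused human transcription factors on glutathione beads, barcoded with DNA and mixed with that sample, which were incubated with 200 nmole of a random double-stranded 16-mer DNA library in Tris/NaCl/DTT/glycerol buffer at room temperature for 30 min. After washing, the pools were crosslinked with 0.1% formaldehyde, proximity-ligated with BsaI/T4 ligase for 1 h at 37 °C, PCR-amplified and sequenced on an Illumina NextSeq500.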

[2] = molecular target: T2, ELK1 (Homo sapiens, UniProt P19419 1-428)
T2 sequence: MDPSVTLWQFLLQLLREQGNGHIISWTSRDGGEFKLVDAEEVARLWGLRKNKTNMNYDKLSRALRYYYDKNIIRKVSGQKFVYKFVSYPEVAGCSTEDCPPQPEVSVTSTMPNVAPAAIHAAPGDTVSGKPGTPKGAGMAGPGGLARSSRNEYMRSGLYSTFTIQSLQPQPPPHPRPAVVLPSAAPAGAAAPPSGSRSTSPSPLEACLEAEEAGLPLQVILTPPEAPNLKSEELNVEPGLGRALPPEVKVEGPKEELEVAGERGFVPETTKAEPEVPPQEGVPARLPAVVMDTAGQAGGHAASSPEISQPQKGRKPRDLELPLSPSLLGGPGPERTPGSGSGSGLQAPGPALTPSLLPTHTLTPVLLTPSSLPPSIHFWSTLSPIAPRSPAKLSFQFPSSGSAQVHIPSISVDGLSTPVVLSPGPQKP
How it was run: as §1

[3] = molecular target: T3, GABPA (Homo sapiens, UniProt Q06546 1-454)
T3 sequence: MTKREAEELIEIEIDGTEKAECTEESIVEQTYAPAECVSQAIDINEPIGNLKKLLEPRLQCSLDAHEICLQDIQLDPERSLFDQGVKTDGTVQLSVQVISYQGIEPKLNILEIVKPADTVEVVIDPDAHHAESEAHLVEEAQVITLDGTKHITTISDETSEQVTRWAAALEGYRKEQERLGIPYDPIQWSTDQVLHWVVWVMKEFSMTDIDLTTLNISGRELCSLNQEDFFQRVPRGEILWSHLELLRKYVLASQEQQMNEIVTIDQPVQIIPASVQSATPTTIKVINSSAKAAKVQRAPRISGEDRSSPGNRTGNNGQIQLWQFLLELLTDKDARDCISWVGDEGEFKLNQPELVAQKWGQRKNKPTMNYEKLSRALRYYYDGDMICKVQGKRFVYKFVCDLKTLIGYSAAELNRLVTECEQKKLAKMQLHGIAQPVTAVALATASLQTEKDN
How it was run: as §1

[4] = molecular target: T4, ERG (Homo sapiens, UniProt P11308 1-479)
T4 sequence: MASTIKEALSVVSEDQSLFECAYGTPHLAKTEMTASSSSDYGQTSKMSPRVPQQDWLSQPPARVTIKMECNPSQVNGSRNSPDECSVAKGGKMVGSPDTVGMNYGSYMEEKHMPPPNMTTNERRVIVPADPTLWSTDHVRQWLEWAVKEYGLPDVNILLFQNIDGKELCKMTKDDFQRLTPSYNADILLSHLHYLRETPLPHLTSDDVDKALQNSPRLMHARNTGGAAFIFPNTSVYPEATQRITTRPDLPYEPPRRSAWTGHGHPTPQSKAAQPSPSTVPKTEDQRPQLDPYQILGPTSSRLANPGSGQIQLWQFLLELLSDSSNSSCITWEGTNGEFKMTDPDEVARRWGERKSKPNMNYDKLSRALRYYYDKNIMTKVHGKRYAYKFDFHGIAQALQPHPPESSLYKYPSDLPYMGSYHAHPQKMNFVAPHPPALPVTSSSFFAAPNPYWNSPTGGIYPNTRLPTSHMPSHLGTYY
How it was run: as §1

[5] = molecular target: ELF1 (Homo sapiens, UniProt P32519 1-619)
Sequence of ELF1 (P32519 whole entry): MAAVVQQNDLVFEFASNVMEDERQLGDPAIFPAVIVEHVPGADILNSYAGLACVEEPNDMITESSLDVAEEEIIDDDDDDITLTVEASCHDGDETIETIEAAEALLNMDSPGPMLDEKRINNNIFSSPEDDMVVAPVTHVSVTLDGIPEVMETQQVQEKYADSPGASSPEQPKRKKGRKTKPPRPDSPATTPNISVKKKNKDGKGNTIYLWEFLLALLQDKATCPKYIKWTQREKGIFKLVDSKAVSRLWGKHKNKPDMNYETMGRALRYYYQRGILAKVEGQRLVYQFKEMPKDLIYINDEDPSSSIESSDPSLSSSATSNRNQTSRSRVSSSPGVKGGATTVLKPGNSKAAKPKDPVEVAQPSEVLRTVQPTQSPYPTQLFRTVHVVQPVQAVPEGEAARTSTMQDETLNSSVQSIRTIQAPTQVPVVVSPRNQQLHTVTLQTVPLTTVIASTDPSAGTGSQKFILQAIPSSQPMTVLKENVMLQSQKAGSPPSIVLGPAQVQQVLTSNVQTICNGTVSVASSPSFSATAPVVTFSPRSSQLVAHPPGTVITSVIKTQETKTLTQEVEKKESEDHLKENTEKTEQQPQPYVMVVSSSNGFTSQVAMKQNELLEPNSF
How it was run: as §1

[6] = molecular target: T5, EHF (Homo sapiens, UniProt Q9NZC4 1-300)
T5 sequence: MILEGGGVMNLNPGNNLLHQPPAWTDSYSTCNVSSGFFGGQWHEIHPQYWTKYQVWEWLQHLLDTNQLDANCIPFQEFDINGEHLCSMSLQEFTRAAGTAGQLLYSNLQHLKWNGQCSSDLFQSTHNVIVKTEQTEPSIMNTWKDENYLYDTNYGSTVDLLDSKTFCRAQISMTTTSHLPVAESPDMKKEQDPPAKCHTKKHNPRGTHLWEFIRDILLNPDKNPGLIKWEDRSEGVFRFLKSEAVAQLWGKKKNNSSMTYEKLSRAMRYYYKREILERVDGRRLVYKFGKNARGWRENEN
How it was run: as §1

[7] = molecular target: SPI1 (Homo sapiens, UniProt P17947 1-270)
How it was run: as §1

[8] = molecular target: SPIB (Homo sapiens, UniProt Q01892 1-262)
Sequence of SPIB (Q01892 whole entry): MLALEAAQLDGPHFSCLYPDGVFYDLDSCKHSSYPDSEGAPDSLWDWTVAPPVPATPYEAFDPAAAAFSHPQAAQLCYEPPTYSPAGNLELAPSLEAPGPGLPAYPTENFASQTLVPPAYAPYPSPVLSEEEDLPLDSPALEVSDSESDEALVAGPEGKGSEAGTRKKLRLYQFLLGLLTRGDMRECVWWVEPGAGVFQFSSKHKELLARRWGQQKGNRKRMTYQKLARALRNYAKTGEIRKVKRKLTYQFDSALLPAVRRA
How it was run: as §1

[9] = molecular target: T6, ELK3 (Homo sapiens, UniProt P41970 1-407)
T6 sequence: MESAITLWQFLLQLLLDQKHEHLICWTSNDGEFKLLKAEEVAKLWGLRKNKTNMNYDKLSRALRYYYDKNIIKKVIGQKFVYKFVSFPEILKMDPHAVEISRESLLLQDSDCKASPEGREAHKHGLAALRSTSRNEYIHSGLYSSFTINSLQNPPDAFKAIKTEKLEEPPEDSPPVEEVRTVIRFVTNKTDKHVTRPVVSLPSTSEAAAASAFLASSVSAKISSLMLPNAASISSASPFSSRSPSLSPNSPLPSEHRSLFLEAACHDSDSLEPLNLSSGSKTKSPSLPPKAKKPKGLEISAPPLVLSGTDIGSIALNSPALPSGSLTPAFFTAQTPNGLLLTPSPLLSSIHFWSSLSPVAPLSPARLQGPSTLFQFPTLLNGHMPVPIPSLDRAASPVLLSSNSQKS
How it was run: as §1

[10] = molecular target: T7, FEV (Homo sapiens, UniProt Q99581 1-238)
T7 sequence: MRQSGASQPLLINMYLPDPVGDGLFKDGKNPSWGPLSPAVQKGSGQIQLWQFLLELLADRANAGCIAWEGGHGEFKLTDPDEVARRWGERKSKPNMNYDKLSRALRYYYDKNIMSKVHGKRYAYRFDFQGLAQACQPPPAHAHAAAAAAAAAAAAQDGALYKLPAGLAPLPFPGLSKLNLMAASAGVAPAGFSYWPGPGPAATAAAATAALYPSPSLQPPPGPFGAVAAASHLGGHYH
How it was run: as §1

[11] = molecular target: ETV5 (Homo sapiens, UniProt P41161 1-510)
Sequence of ETV5 (P41161 whole entry): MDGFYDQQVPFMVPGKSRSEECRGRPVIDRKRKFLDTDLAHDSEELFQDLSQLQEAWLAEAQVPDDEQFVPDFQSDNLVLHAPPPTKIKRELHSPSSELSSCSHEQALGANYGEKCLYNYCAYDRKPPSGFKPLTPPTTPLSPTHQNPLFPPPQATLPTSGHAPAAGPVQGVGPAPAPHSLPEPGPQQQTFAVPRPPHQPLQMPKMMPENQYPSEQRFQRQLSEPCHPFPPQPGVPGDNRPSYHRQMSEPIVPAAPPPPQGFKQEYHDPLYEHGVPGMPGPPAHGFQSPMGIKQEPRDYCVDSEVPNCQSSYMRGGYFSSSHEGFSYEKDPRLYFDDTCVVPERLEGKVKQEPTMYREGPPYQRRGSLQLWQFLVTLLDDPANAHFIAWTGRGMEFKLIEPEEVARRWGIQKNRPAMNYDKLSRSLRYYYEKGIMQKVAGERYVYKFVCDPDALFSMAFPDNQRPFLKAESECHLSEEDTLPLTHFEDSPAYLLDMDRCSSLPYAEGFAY
How it was run: as §1

[12] = molecular target: T8, SPIC (Homo sapiens, UniProt Q8N5J4 1-248)
T8 sequence: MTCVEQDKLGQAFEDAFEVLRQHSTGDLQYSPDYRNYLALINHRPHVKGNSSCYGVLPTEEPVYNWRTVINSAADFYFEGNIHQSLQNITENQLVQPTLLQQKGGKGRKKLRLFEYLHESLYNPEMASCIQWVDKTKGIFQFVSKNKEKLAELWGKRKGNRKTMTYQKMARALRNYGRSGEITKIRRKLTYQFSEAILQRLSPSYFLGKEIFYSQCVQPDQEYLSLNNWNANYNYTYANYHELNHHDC
How it was run: as §1

[13] = molecular target: ELF4 (Homo sapiens, UniProt Q99607 1-663)
Sequence of ELF4 (Q99607 whole entry): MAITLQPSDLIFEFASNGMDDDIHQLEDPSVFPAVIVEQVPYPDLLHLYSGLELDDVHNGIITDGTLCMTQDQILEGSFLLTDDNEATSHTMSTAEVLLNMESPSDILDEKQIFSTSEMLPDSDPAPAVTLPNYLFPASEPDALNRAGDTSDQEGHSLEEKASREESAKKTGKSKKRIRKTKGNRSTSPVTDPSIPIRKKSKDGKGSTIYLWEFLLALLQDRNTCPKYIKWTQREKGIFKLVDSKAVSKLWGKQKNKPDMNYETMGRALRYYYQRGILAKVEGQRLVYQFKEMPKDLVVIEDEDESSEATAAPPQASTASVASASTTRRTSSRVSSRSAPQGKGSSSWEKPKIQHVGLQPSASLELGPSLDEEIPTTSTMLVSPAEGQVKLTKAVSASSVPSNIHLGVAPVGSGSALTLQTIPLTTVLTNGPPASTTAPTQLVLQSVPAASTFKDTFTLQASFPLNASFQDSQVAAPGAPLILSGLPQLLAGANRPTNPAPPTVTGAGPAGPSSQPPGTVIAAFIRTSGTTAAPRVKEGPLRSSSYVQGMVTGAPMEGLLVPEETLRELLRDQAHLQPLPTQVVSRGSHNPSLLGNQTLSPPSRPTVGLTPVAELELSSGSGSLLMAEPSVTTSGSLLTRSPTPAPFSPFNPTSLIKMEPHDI
How it was run: as §1

[14] = molecular target: ETV1 (Homo sapiens, UniProt P50549 1-477)
Sequence of ETV1 (P50549 whole entry): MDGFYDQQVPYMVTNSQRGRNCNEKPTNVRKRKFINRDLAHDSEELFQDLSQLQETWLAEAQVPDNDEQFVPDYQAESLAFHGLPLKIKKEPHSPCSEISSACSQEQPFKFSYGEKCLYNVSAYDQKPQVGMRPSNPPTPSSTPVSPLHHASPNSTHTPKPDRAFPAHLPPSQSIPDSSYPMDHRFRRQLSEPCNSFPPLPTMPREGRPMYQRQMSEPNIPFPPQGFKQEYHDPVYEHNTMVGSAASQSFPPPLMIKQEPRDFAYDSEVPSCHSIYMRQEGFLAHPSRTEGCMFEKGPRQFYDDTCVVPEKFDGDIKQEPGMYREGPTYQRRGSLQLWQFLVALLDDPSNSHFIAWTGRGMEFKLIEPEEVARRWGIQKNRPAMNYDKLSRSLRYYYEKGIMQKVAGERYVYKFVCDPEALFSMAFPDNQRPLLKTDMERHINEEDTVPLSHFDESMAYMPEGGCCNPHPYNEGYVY
How it was run: as §1

[15] = molecular target: T9, ERF (Homo sapiens, UniProt P50548 1-548)
T9 sequence: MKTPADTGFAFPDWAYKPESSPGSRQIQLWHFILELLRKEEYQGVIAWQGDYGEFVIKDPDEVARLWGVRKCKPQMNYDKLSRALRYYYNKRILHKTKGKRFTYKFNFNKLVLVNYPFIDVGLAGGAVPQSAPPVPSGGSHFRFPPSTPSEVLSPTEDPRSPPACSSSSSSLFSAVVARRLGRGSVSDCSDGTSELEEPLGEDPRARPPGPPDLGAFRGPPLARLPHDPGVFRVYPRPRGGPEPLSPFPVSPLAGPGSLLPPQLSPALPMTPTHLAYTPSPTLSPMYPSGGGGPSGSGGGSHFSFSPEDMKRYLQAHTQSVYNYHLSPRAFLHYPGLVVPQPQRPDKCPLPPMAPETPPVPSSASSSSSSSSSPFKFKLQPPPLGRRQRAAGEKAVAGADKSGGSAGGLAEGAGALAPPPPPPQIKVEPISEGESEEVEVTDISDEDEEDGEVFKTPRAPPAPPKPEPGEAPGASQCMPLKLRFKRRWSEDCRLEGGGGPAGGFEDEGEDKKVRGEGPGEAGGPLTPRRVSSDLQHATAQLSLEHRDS
How it was run: as §1

[16] = molecular target: T10, ETV3L (Homo sapiens, UniProt Q6ZN32 1-361)
T10 sequence: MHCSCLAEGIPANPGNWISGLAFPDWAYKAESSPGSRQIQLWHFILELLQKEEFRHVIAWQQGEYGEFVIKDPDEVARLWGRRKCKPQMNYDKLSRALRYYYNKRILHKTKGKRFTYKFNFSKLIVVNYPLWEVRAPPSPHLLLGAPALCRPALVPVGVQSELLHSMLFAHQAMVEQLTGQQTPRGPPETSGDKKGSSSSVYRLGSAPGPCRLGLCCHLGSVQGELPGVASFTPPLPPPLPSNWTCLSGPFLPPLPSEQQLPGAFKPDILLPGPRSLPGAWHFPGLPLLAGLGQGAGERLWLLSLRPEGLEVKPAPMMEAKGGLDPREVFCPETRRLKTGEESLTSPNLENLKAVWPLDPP
How it was run: as §1

[17] = molecular target: T11, ETS2 (Homo sapiens, UniProt P15036 1-469)
T11 sequence: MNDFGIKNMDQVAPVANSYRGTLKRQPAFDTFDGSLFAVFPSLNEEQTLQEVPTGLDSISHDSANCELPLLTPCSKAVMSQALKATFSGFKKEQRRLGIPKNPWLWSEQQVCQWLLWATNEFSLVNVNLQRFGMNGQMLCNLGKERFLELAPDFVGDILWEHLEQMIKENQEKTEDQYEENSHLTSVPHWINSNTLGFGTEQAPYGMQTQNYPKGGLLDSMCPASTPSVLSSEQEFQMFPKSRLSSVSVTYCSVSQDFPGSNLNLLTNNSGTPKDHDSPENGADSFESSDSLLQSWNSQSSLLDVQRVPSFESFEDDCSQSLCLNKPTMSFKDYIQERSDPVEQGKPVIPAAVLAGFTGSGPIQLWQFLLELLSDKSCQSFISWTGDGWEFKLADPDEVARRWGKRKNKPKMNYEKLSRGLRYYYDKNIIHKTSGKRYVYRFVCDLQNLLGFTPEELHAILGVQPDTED
How it was run: as §1

[18] = molecular target: T12, ETV3 (Homo sapiens, UniProt P41162-2 1-143)
T12 sequence: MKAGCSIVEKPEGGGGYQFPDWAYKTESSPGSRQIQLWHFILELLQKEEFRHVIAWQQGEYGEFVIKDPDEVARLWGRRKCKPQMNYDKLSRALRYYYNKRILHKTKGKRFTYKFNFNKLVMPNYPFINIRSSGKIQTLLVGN
How it was run: as §1

[19] = molecular target: ETV6 (Homo sapiens, UniProt P41212 1-452)
Sequence of ETV6 (P41212 whole entry): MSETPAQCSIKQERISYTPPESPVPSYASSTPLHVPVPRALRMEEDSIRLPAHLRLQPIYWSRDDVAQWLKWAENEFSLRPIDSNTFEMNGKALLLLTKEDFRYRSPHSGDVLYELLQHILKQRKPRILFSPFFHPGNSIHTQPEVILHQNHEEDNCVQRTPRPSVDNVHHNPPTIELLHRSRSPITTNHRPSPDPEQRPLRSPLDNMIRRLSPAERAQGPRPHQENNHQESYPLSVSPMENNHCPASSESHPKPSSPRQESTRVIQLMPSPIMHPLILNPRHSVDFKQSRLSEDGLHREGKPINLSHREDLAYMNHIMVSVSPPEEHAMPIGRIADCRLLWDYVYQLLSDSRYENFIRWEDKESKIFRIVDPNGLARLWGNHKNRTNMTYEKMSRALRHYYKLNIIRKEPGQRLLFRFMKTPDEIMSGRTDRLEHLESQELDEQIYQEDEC
How it was run: as §1

With GTCCCA the binding signal [1] was 1.03 fold enrichment (6-mer frequency, TF over GST control), the binding signal [2] was 1.14 fold enrichment (6-mer frequency, TF over GST control) and the binding signal [3] was 1.11 fold enrichment (6-mer frequency, TF over GST control). The binding signal [4] was 1.17 fold enrichment (6-mer frequency, TF over GST control), the binding signal [5] was 1.14 fold enrichment (6-mer frequency, TF over GST control) and the binding signal [6] was 1.1 fold enrichment (6-mer frequency, TF over GST control). For the same sequence, the binding signal [7] was 1.13 fold enrichment (6-mer frequency, TF over GST control), the binding signal [8] was 1.06 fold enrichment (6-mer frequency, TF over GST control) and the binding signal [9] was 1.18 fold enrichment (6-mer frequency, TF over GST control). For the same sequence, the binding signal [10] was 1.12 fold enrichment (6-mer frequency, TF over GST control), the binding signal [11] was 1.05 fold enrichment (6-mer frequency, TF over GST control) and the binding signal [12] was 1.12 fold enrichment (6-mer frequency, TF over GST control). For the same sequence, the binding signal [13] was 1.13 fold enrichment (6-mer frequency, TF over GST control), the binding signal [14] was 1.14 fold enrichment (6-mer frequency, TF over GST control) and the binding signal [15] was 1.12 fold enrichment (6-mer frequency, TF over GST control). For the same sequence, the binding signal [16] was 1.13 fold enrichment (6-mer frequency, TF over GST control), the binding signal [17] was 1.05 fold enrichment (6-mer frequency, TF over GST control) and the binding signal [18] was 1.07 fold enrichment (6-mer frequency, TF over GST control). For the same sequence, the binding signal [19] was 1.03 fold enrichment (6-mer frequency, TF over GST control).

Reference: article PMC7862700, “An all-to-all approach to the identification of sequence-specific readers for epigenetic DNA modifications on cytosine”
